High-throughput results deposited in PubChem by National Center for Advancing Translational Sciences (NCATS).
RORgamma inh – ROR gamma (mouse) transcription inhibition; P51450; Drosophila S2 Gal4-RORgamma UAS-luciferase reporter, 20 h; Potency, µM (titrated, usually from 53.6 µM), for inactives: at the highest dose activity change, negative = inhibition, usual class: inhibitors; 5.4% of 310,000 active; note: potency is the fitted concentration of half-maximal effect; nearly all actives have a fitted effect of over 60% in size
Target sequence (P51450 whole entry, looked up, the tested form may be a part): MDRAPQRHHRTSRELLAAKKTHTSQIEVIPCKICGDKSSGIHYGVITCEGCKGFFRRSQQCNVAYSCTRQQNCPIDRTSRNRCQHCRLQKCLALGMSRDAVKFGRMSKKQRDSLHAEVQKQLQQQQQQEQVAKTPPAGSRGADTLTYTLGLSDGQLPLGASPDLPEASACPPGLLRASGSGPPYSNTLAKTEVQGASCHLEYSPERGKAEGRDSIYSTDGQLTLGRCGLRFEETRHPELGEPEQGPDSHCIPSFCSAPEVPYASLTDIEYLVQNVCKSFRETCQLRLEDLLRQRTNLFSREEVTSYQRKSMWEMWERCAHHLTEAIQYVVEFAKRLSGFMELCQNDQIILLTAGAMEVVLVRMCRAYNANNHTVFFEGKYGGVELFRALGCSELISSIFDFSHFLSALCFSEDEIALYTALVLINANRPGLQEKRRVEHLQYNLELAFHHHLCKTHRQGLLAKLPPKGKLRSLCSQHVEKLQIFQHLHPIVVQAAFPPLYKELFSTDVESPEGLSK
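Using a luciferase readout, inhibitors were identified by reduced reporter activity in Drosophila cells coexpressing a copper-inducible Gal4–ROR gamma fusion and UAS-driven Photinus luciferase, incubated 20 hr after 700 uM copper sulfate.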
DT40 TDP1 CPT – DT40-hTDP1 cell growth loss with CPT; 12% of 420,000 active; chicken DT40 Tdp1-/-;hTDP1 cells + 20 nM CPT, ATP luminescence, 48 h; Potency, µM (titrated, usually from 46.2 µM), inactives show at the top dose activity change, negative = growth inhibition, actives largely listed as inhibitors; note: potency is the fitted concentration of half-maximal effect; nearly all actives have a fitted effect of over 55% in size
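Chicken DT40 Tdp1-/- cells complemented with human TDP1, 400 cells/well, exposed to compounds plus 20 nM camptothecin for at least 48 h at 37 C; viability read as ATP content by CellTiter-Glo luminescence.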
LDHA block – inhibitors of human lactate dehydrogenase A; purified LDHA, NADH/diaphorase-resazurin fluorescence; stronger effect = lower value; activity change, % (values are at about 110 or 230 µM); 0.15% of 480,000 active; in the data active = activity change below about -30%; inconclusive = mostly about -25% to -30%;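 note: plate controls were DMSO wells for no effect and wells without enzyme for full effect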
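LDH5 2 nM; NADH 0.06 mM, pyruvate 0.2 mM; 200 mM Tris pH 7.4, EDTA, Tween-20; 5 min RT. Detection: diaphorase 0.133 mg/mL + resazurin 37 µM, fluorescence ex540/em590 at 0 and 20 min; normalized to enzyme-free and DMSO wells.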
VP16 counter – Gal4-VP16 reporter inhibition counter-screen | Drosophila S2 Gal4-VP16 UAS-luciferase, luminescence, 20 h | Potency, µM (titrated, usually from 53.6 µM), for the others: at the top dose activity, negative = inhibition, most hits filed as inhibitors | 3.5% of 310,000 active | AID 2546;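 note: Gal4-VP16 expression switched on by copper sulfate through the metallothionein promoter; potency is the fitted concentration of half-maximal effect; nearly all actives have a fitted effect of over 50% in size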
TDP1 cell noCPT – qHTS for Inhibitors of human tyrosyl-DNA phosphodiesterase 1 (TDP1): qHTS in cells in absence of CPT; Potency, µM (top dose mostly 46.2 µM), for inactives: top-dose activity change, negative = growth inhibition, usual class: inhibitors; DT40 Tdp1-/- hTDP1 cells, no CPT, ATP luminescence, 48 h; 15% of 420,000 active; note: potency is the fitted concentration of half-maximal effect; nearly all actives have a fitted effect of over 55% in size
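Seeded 400 DT40-hTDP1 cells/well (vehicle DMSO, no 20 nM CPT); pinned compounds; ≥48 hr at 37 °C; CellTiter-Glo luminescence as viability measure.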
IL-1B inflam inh – blocks inflammasome-driven IL-1 beta release | activity change, % at 57.5 µM | THP-1 LPS/ATP IL-1B secretion, AlphaLISA, 16 h; stronger effect = lower value | AID 743279 | 4.7% of 360,000 active; in the data active = activity change below about -50%; inconclusive = mostly about -30% to -49%
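Secreted IL-1B measured by AlphaLISA bead assay after 16 h compound exposure of THP-1 cells; compounds (final up to 57.5 uM) added 1 h before LPS (250 ng/mL) and ATP (1.25 mM) stimulation; lower signal means less secretion.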
Numbers without * were called inactive; ? = inconclusive; nt = no result given. A selection: hits, their analogues and other compounds. The true share with any hit is near 18%. Unless noted, calls come from the whole dose curve; as a rule, active = well fitted curve in the direction sought with a large enough effect; inconclusive = small, poorly fitted or top-dose-only effect, or another doubt; inactive = no such curve, though single readings can be large; an effect the other way counts as inactive or inconclusive. Unless noted, % is set by controls: 0 for no effect and ±100 for the full control effect.

SMILES	RORgamma inh	DT40 TDP1 CPT	LDHA block	VP16 counter	TDP1 cell noCPT	IL-1B inflam inh
O=C(Nc1ccncc1)C1CCN(S(=O)(=O)c2ccccc2)CC1	nt	?	-6	nt	?	30
NC(=O)/C=C/C(=O)Nc1ccc(Cl)cc1	3.2µM*	3.3µM*	-9	?	8.2µM*	-78*
COc1ccc(NC(=O)N(C)C[C@@H]2Oc3cc(Br)ccc3S(=O)(=O)N([C@H](C)CO)C[C@H]2C)cc1	nt	-8%	-35*	nt	-20%	3
CC(C)(C)c1ccccc1NC(=O)Nc1nc(C(N)c2ccccc2)cs1 (stereo unspecified)	nt	?	-18	nt	?	-16
CC1CCC/C(=N/NC(=O)C2CC2)C1 (stereo unspecified)	nt	nt	8	nt	nt	nt
COCCCCOc1cc2nc(N3CCCN(C)CC3)nc(NC3CCN(C)CC3)c2cc1OC	nt	13µM*	30	nt	11µM*	nt
Cc1nnc(SCc2cc(=O)n3cccc(C)c3n2)s1	nt	?	-2	nt	1%	nt
C=CCC[C@H](Cc1ccc(F)cc1)C(=O)OC[C@@H](C)NC(=O)[C@@H](CC=C)CC(=O)N[C@H](CO)Cc1ccccc1	nt	?	5	nt	?	-3
CCCCNC(=O)/C=C/C(=O)Nc1cc(Cl)cc(Cl)c1	nt	nt	-1	nt	nt	nt
CC1CCN(S(=O)(=O)c2cc3cc(Cl)ccc3oc2=O)CC1	nt	nt	-11	nt	nt	nt
CC(C)Oc1ccc(C(=O)/C=C2/C(=O)Nc3ccccc32)cc1	10µM*	?	-1	?	12µM*	-100*
COc1ccc(OC)c(NC(=O)C2(C)CCN2C(=O)CC2CC2)c1 (stereo unspecified)	nt	-10%	-2	nt	?	21
O=S(=O)(Nc1ccc(C(O)(C(F)(F)F)C(F)(F)F)cc1)c1ccc(Cl)c2nonc12	nt	13µM*	-2	nt	15µM*	-114*
COc1cccc(NC(=O)CN(C)C(=O)/C=C/c2cn(-c3ccccc3)nc2-c2ccc(C)cc2)c1	nt	?	1	nt	?	?
CCOc1ccc(-n2c(SCC(=O)Nc3ccc(Br)cc3)nc3n[nH]c(C)c3c2=N)cc1	?	13µM*	-12	?	7.3µM*	-1
COc1ccccc1C(=O)Nc1nc2cc3c(cc2s1)OCO3	6%	?	-1	-11%	-6%	0
COc1ccccc1C(=O)Nn1c(-c2ccc(F)cc2)nc2ccccc2c1=O	nt	nt	6	nt	nt	nt
CC(Sc1cc(F)ccc1F)C(N)=O (stereo unspecified)	nt	nt	4	nt	nt	nt
COc1cccc(-n2c(SCC(=O)NCCC3=CCCCC3)nc3n[nH]c(C)c3c2=N)c1	-39%	16µM*	3	-2%	15µM*	19
CCCCn1c(N)c(N(CCOC)C(=O)CN(C)CC(=O)Nc2ccc(Cl)c(Cl)c2)c(=O)[nH]c1=O	nt	18µM*	-6	nt	?	?
O=c1oc2ccccc2c(Nc2cccc3ccccc23)c1[N+](=O)[O-]	?	?	-4	?	?	42
COc1cc2c(NC3CCN(C)CC3)nc(N3CCCN(C)CC3)nc2cc1OCCCN1CCOCC1	nt	7.9µM*	4	nt	11µM*	nt
Cc1cc(C(=O)NC2CCN(Cc3ccccc3)CC2)c2c(C)nn(-c3cccc(F)c3)c2n1	nt	nt	9	nt	nt	nt
CCOC(=O)C1=C(CNCc2ccccc2)NC(=O)NC1c1ccccc1 (stereo unspecified)	nt	nt	-3	nt	nt	nt
CN(C)C(CNC(=O)c1cc(=O)c2ccccc2o1)c1cccs1 (stereo unspecified)	nt	nt	12	nt	nt	nt
SMILES	RORgamma inh	DT40 TDP1 CPT	LDHA block	VP16 counter	TDP1 cell noCPT	IL-1B inflam inh
COc1cccc(N2CCN(C(=O)c3c4c(nc5ccccc35)C(=O)N(C3CCCCC3)C4)CC2)c1	nt	21µM*	-1	nt	16µM*	nt
CCOc1ccccc1Oc1coc2cc(OC(=O)c3ccc4c(c3)OCO4)ccc2c1=O	nt	nt	-31*	nt	nt	nt
CCN(CC)Cc1ccc(CNC(=O)CCC2CCCC2)cc1	nt	nt	-6	nt	nt	nt
Cc1ccccc1NC(=O)c1sc2nc3c(cc2c1N)CN(C(C)C)CC3	nt	nt	3	nt	nt	nt
COc1ccc(/C=N/NC(=O)CN2CCCc3ccccc32)c(OC)c1	13%	8%	-12	-2%	?	21
Cc1ccc(C)c(N2CCN(S(=O)(=O)c3cc(-c4cc(C)no4)ccc3C)CC2)c1	nt	?	-12	nt	16µM*	nt
CCc1cc(=O)oc2cc(OCC(=O)NCCc3ccc(S(N)(=O)=O)cc3)ccc12	nt	nt	-1	nt	nt	nt
COc1cccc(C(O)c2nc(-c3ccccc3)cs2)c1 (stereo unspecified)	nt	?	-2	nt	16µM*	-5
COc1ccc(-c2nnc(NC(=O)CSc3ccccc3)s2)cc1OC	?	-20%	-5	22µM*	?	5
COc1ccc(-c2csc3ncnc(N4CCN(S(=O)(=O)c5ccc(C)c(C)c5)CC4)c23)cc1	nt	?	-7	nt	18µM*	84
N#Cc1cccc(NC(=O)Cc2ccc3c(c2)CCC3)c1	nt	nt	9	nt	nt	nt
Cc1ccc(NNC(=O)c2c(F)cccc2Cl)cc1C	13%	-6%	-1	1%	3%	-8
CC(C)(C)c1ccc(-c2noc(CCC(=O)N3CCOCC3)n2)cc1	?	?	-5	?	18µM*	22
CCOC(=O)C1=CCN(S(=O)(=O)c2ccc(C)cc2)C1c1cccc(C)c1 (stereo unspecified)	nt	?	-7	nt	18µM*	31
O=C1c2ccccc2-c2n[nH]c3cccc1c23	-21%	8.9µM*	-4	7%	21µM*	-77*
CCS(=O)(=O)c1ccc2oc(SCC(=O)NCCc3ccc(F)cc3)nc2c1	19%	-10%	-7	6%	?	24
O=C(NC(=S)Nc1ccccc1N1CCOCC1)c1ccc(-c2cccc(Cl)c2)o1	2.5µM*	?	-4	5.6µM*	?	4
Cc1cccc(N2CCN(C(=O)c3cccc(-n4c(C)nc5cccnc54)c3)CC2)c1C	nt	7.3µM*	-4	nt	5.8µM*	nt
CCCCn1c(=O)[nH]c(=O)c2c1nc(COC(=O)/C=C/c1ccc(OC)c(OC)c1)n2C	nt	nt	0	nt	nt	nt
CC(C)c1ccc(Nc2nc(NCc3ccco3)nc(N3CCOCC3)n2)cc1	12%	?	-3	-4%	?	-21
COC(=O)c1sc2ccccc2c1S(=O)(=O)N1CCN(c2ccc(C(C)=O)cc2)CC1	nt	16µM*	1	nt	?	nt
O=C(Nc1ccccc1)Nc1nncs1	15%	?	-8	5%	?	-16
Cc1ccc(CNC(=O)c2ccc3c(c2)c(C)c(C)n3Cc2ccc(Cl)cc2)o1	nt	?	3	nt	5.2µM*	nt
CCOC(=O)c1c(-c2ccccc2)csc1NC(=O)/C(C#N)=C\c1ccc(O)c(OC)c1	nt	?	0	nt	?	-8
O=S(=O)(NCCc1csc(-c2cccnc2)n1)c1ccc(Cl)s1	-13%	12µM*	-6	-15%	23µM*	16
COc1ccc(C=O)cc1Cn1c(C)cc(C)c(C#N)c1=O	0%	16µM*	-8	0%	16µM*	31
CCCC(=O)C1=C(O)C(C(=O)OC)C(C)(C)CC1=Nc1ccc(N)cc1 (stereo unspecified)	-11%	-19%	-6	-4%	-10%	3
